Measured values as given in PubChem BioAssay (Tox21).
Records with an inconclusive call do not appear. A number with no mark means an inactive call. The source made the active and inactive calls. Unless noted, calls follow the shape of the dose curve; as a rule, active = well fitted cell-killing curve with a large enough effect in the repeat runs; inconclusive = weak or mixed curves, or effect the other way; inactive = no such curve, though single readings can be large or run the other way.

molecular target: Progesterone receptor (Homo sapiens) (UniProt P06401); assay: qHTS assay to identify small molecule antagonists of the progesterone receptor (PR) signaling pathway (AID 1346795; active = well fitted inhibition curve with a large enough effect in the signal ratio in the repeat runs, not every such curve was filed as active; the % refers to the signal ratio); conditions: PR-UAS-bla HEK293T, beta-lactamase FRET ratio, 16 h; series mostly up to 92.4 µM; activity change, negative = inhibition: at the top concentration
Sequence (P06401 whole entry, looked up): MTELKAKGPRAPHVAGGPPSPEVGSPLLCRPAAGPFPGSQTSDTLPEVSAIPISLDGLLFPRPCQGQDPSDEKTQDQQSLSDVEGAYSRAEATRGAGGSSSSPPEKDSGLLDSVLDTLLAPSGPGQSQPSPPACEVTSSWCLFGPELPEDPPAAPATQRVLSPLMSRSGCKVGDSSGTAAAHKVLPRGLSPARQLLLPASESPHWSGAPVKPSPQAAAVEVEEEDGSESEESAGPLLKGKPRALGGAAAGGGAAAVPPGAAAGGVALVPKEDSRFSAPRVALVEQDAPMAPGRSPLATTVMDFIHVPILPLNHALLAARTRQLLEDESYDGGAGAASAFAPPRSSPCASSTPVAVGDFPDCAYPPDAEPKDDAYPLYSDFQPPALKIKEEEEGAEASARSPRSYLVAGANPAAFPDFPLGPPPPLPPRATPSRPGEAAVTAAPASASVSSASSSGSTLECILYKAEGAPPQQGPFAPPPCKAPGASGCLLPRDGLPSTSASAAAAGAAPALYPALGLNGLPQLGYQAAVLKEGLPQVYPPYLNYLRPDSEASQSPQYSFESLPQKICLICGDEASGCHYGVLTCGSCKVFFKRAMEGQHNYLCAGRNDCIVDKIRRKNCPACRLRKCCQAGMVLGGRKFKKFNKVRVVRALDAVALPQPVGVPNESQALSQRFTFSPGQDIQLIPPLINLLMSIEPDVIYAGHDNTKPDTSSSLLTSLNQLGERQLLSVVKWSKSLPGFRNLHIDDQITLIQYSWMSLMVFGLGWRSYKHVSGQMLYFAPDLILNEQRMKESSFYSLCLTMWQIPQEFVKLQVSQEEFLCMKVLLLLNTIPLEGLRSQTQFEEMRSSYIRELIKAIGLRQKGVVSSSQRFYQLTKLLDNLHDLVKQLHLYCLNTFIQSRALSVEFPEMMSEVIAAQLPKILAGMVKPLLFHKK
Summary of the method: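 Antagonist mode: compounds tested against 1 nM (final) promegestone stimulation in HEK293T cells expressing PR-UAS-bla reporter, 16 hr at 37C, 5% CO2; beta-lactamase activity detected via B/G FRET substrate after 2 hr at room temperature.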
% is scaled to controls: 0 for no effect and ±100 for the full control effect; potency is read from the fitted curve at half-maximal effect.

Compound	activity change, negative = inhibition	Potency
C#CCOC(C(=O)OCCN(C)C)(c1ccccc1)c1ccccc1	-11.5% [at 42.5 µM]	–
O=S(=O)(Cl)c1ccccc1	0.102%	–
Cc1cc(=O)[nH]o1	5.6%	–
O=C(O)COc1ccc(Cl)cc1	13.4%	–
CNC(C)Cc1ccccc1OC (configuration not stated)	6.66% [at 42.5 µM]	–
c1ccc(CN2CCNCC2)cc1	10.6% [at 238 µM]	–
CCN(C)N=O	8.26%	–
ClCc1ccccc1	5.55%	–
O=S1OC[C@@H]2[C@H](CO1)[C@]1(Cl)C(Cl)=C(Cl)[C@@]2(Cl)C1(Cl)Cl (some centres not stated)	–	30.6 µM (active)
CCCCCC[N+](=O)[O-]	3.3%	–

tested on: not listed separately; assay: qHTS assay to identify small molecule antagonists of the progesterone receptor (PR) signaling pathway - cell viability counter screen (AID 1346798); conditions: PR-UAS-bla HEK293T viability, CellTiter-Glo luminescence, 16 h; series mostly up to 92.4 µM; activity change, negative = cytotoxicity: at the top concentration; also: nearly all actives have a fitted effect of over 50% in size
Summary of the method: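 Counter screen for cytotoxicity: viability of PR-UAS-bla HEK293T cells was measured with CellTiter-Glo luminescence following 16 hr compound exposure in the presence of R5020.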

Compound	Potency	activity change, negative = cytotoxicity
CCCCCCCCOC(=O)c1ccc(C(=O)OCCCCCCCC)c(C(=O)OCCCCCCCC)c1	27.6 µM (active)	–
CC(C)O.CC(C)O.OCCN(CCO)CCO.OCCN(CCO)CCO.[Ti]	–	-4.84%
C[N+](C)(C)CCCl	–	6.51%
C=CCN1CC[C@]23c4c5ccc(O)c4O[C@H]2C(=O)CC[C@@]3(O)[C@H]1C5	–	3.93% [at 42.5 µM]
CCOC(=O)C(Cl)C(C)=O (configuration not stated)	–	8.7%
CC(Cl)Cl	–	9.21%
C=COC(C)=O	–	-2.78%
COC(=O)c1cncn1C(C)c1ccccc1 (configuration not stated)	–	14.2% [at 42.5 µM]
Clc1cc(Cl)c(Cl)c(Cl)c1	–	1.04%
C[C@@H]1CC[C@H]2[C@@H](C)C(=O)O[C@@H]3O[C@@]4(C)CC[C@@H]1[C@]32OO4	–	-1.07% [at 42.5 µM]
CCBr	–	2.95%
CCOP(O)OCC	–	1.05%
CC(C)(OO)c1ccccc1	–	-0.903%
CC1C(=O)C[C@]2(C(C)C)C[C@H]12 (some centres not stated)	–	-25.1%
CC/C(=N\OC/C=C/Cl)C1=C(O)CC(C2CCOCC2)CC1=O (configuration not stated)	–	2.59%
C=CC(=O)OCC(C)O (configuration not stated)	–	1.73%
CCOS(C)(=O)=O	–	3.83%
